Test results: PubChem BioAssay (NCATS)
Results filed as inconclusive are left out. Active and inactive are the calls of the source. Unless noted, the call rests on the fitted dose curve; in most records, active means well fitted curve in the direction sought with a large enough effect; inconclusive means small, poorly fitted or top-dose-only effect, or another doubt; inactive means no such curve, though single readings can be large; an effect the other way counts as inactive or inconclusive.

Columns and labels:
[1] = molecular target: Lysosomal acid glucosylceramidase (Homo sapiens) (UniProt P04062); assay: Glucocerebrosidase-p2 (AID 348; in the data active means potency below about 10 µM; further: potency means the concentration at half of the fitted maximal effect); conditions: purified GBA, blue fluorogenic substrate, 40 min
How it was run: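 Normal human glucocerebrosidase (0.2 nM) with blue fluorogenic substrate (80 uM final) in citrate/phosphate pH 5.9 with 10mM sodium taurocholate, 0.01% tween-20; 40 min RT, NaOH/glycine stop; fluorescence Ex 365/Em 440; AC50 from a titration from 0.6 nM upwards.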

[2] = AP1 Signaling Pathway (AID 357; active means well fitted curve in either direction with a large enough effect, not every such curve was filed as active;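 further: ME-180 reporter cells stimulated with EGF at its EC50 level; on the % scale 0 is the no-effect control and ±100 the full control effect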); conditions: ME-180 AP-1-bla reporter, EGF-induced, beta-lactamase ratio, 5 h; at 7.69 µM (top of the series) unless noted
How it was run: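 Read-out was the 460nm/530nm emission ratio (excitation 405nm) after CCF4 loading for 2.5 hours at room temperature. Cells carried an AP-1-driven beta-lactamase reporter, were stimulated with EC50 EGF plus compound for 5 hours, and AC50 values came from titrations.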

[3] = molecular target: Cytochrome P450 1A2 (Homo sapiens) (UniProt P05177); assay: p450-cyp1a2 (AID 410; calls by dose curve; further: potency means the concentration at half of the fitted maximal effect;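 on activity change, negative = inhibition: -100% = full effect of reference inhibitor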); conditions: recombinant CYP1A2, luciferin-ME demethylation, luminescence; series mostly up to 57 µM
How it was run: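 Luminescent demethylation readout: Luciferin-ME (100uM, equal to Km) turned over by 20nM CYP1A2 for 60 min at room temperature after NADPH regeneration addition, following 10 min compound preincubation. Normalization used 57 uM furafylline as full inhibition.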

[4] = NFAT Signaling Pathway (AID 444; active means well fitted curve in either direction with a large enough effect, not every such curve was filed as active;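 further: carbachol stimulus at about its EC50 of 1 µM final; on the % scale 0 is the no-effect control and ±100 the full control effect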); conditions: Jurkat NFAT-bla M1, carbachol, beta-lactamase ratio, 5 h; at 7.69 µM (top of the series) unless noted
How it was run: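 Jurkat cells with NFAT-driven β-lactamase reporter and co-expressed M1 receptor, stimulated with carbachol (final 1 uM, ~EC50), compound titration, 5 h at 37 °C. CCF4 loaded 1 h at RT; 460/530 nm ratio gave %activity and AC50.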

[5] = Stat Signaling Pathway (AID 446; active means well fitted curve in either direction with a large enough effect, not every such curve was filed as active;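 further: ME-180 cervical cancer cells given 40 pM IL-6 alongside compound; SIE-controlled beta-lactamase reporter measured as 460/530 nm FRET emission ratio; on the % scale 0 is the no-effect control and ±100 the full control effect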); conditions: ME-180 SIE beta-lactamase reporter, IL-6 stimulated, 5 h; at 7.69 µM (top of the series) unless noted
How it was run: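 Compound effects on IL-6-induced STAT reporter activity were measured in ME-180 cells. After overnight culture, cells were co-treated with 40 pM IL-6 for 5 hrs before beta-lactamase substrate loading at room temperature.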

[6] = molecular target: Glucocorticoid receptor (Homo sapiens) (UniProt P04150); assay: GR-GFP Redistribution (AID 450;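 active means compounds whose dose series gives a full or clear partial fitted curve of increased nuclear translocation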; further: potency means the concentration at half of the fitted maximal effect); conditions: U2OS GR-GFP nuclear translocation, laser cytometry, 2 h
[7] = molecular target: Glucocorticoid receptor (Homo sapiens) (UniProt P04150); assay: GR-EFC Redistribution (AID 451; calls by dose curve; further: potency means the concentration at half of the fitted maximal effect); conditions: CHO-K1 GR-EFC translocation, beta-gal luminescence, 2 h
How it was run: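 CHO-K1 cells expressing nuclear EA and GR-ED fragments of b-gal; compounds titrated up to 46 uM final, 2 h at 37 C. GR nuclear translocation read as complemented b-gal luminescence after 1 h RT detection.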

[8] = molecular target: Mitogen-activated protein kinase 10 (Mus musculus) (UniProt Q61831); assay: JNK3 AlphaScreen Assay (AID 530; active means well fitted curve in either direction with a large enough effect, not every such curve was filed as active;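 further: kinase came from lysate of stimulated human HepG2 cells; signal reports phosphorylation of biotinylated GST-cJun 1-79 at Ser73 with 10 µM ATP; on the % scale 0 is the no-effect control and ±100 the full control effect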); conditions: JNK3 lysate, c-Jun phosphorylation; series mostly up to 57.1 µM
How it was run: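 Activity was read by AlphaScreen after JNK3-containing HepG2 lysate (cytokine pre-activated) phosphorylated biotinylated GST-cJun with 10 uM ATP at room temperature. Phospho-Ser73 cJun antibody with Protein-A acceptor beads provided detection.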

[9] = molecular target: 3',5'-cyclic-AMP phosphodiesterase 4B (Homo sapiens) (UniProt Q07343); assay: qHTS Assay for Inhibitors of PDE-IV (AID 607; active means well fitted activation curve with a large enough effect in the main read-out, with a control signal flat, not every such curve was filed as active; further: % of control where 0% means no effect); conditions: HEK293 ACTOne CNG channel cells, membrane potential fluorescence; series mostly up to 22.9 µM
How it was run: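 ACTOne HEK293 cells carry a modified cAMP-gated CNG channel and express endogenous PDE4; plated 1000 cells/well, compounds up to 22.9 uM final. Membrane-potential dye fluorescence (ex 535/em 590) was read; parental cells received 10 uM forskolin + 100 uM RO 20-1724.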

[10] = qHTS Assay for Lipid Storage Modulators (AID 1519; calls by dose curve); conditions: Drosophila S3 cells, BODIPY lipid droplet/cell ratio, laser cytometry, cells loaded with oleic acid; for activity change, negative = inhibition: at 57.5 µM (top of the series)
How it was run: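 Cells seeded at 5,000 per well were treated with compounds over a concentration series and loaded with oleic acid (400 uM, as added). Lipid droplet fluorescence (488 nm excitation, 500-530 nm channel) was read by laser-scanning cytometry and normalized to 20 uM Triacsin C.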

[11] = molecular target: Dual specificity protein kinase CLK4 (Homo sapiens) (UniProt Q9HAZ1); assay: qHTS Assay for Inhibitors of CDC-like Kinase 4 (ADP-Glo Assay) (AID 1771); conditions: recombinant CLK4, ADP-Glo luminescence; series mostly up to 80 µM; further: nearly all actives have a fitted effect of over 70% in size; further: potency means the concentration at half of the fitted maximal effect
How it was run: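 ADP production was read by ADP-Glo luminescence after residual ATP depletion, following 1 h room-temperature reaction of 25 nM Clk4, 1 uM ATP and 100 uM RS peptide with MgCl2, EGTA, DTT and Triton X-100.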

[12] = molecular target: Dual specificity protein kinase CLK4 (Homo sapiens) (UniProt Q9HAZ1); assay: qHTS Assay for Inhibitors of CDC-like Kinase 4 (ADP-FP Assay) (AID 1795); conditions: Transcreener ADP fluorescence polarization; series mostly up to 50 µM; further: nearly all actives have a fitted effect of over 60% in size; further: potency means the concentration at half of the fitted maximal effect
How it was run: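 Recombinant Clk4 (6.25 nM) phosphorylated 100 uM RS repeat peptide with 1 uM ATP in 25 mM Tris pH 7.5, 10 mM MgCl2, 0.5 mM EGTA, 2.5 mM DTT, 0.01% Triton X-100 for 1 h. ADP was detected by Transcreener ADP2 competitive fluorescence polarization after 30 min at room temperature.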

[13] = molecular target: Ubiquitin carboxyl-terminal hydrolase 1 (Homo sapiens) (UniProt O94782); assay: Inhibitors of USP1/UAF1: Pilot qHTS (AID 504865); conditions: purified USP1/UAF1, Ub-rhodamine cleavage fluorescence; series mostly up to 54.9 µM;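 further: rhodamine fluorescence freed from ubiquitin-rhodamine substrate followed over time; top concentration of the series differs between compounds; on the % scale 0 is the no-effect control and ±100 the full control effect; nearly all actives have a fitted effect of over 35% in size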
How it was run: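 USP1/UAF1 complex at 1 nM preincubated 15 min at room temperature with compound, then Ub-Rho substrate added at 150 nM final. Fluorescence (480/540 nm) read kinetically in 50 mM HEPES pH 7.8, 0.5 mM EDTA, 1 mM TCEP, 0.1 mg/ml BSA, 0.01% Tween-20.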

[14] = Primary qHTS for small molecule stabilizers of the endoplasmic reticulum resident proteome: Secreted ER Calcium Modulated Protein (SERCaMP) assay (AID 1508630); conditions: SH-SY5Y GLuc-SERCaMP (Gaussia luciferase released on ER calcium loss) secretion, thapsigargin, luminescence; series mostly up to 38.4 µM; further: on the % scale 0 is the no-effect control and ±100 the full control effect
How it was run: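 The SH-SY5Y reporter protocol was run at 3 concentrations up to 38.3 uM (primary) or 11 concentrations (follow-up): 16 h compound, 100 nM thapsigargin for 4 h, then extracellular luciferase luminescence.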

[15] = molecular target: Cytochrome P450 3A4 (Homo sapiens) (UniProt P08684); assay: qHTS Assay for Activators of Cytochrome P450 3A4 (AID 885); conditions: recombinant CYP3A4, Luciferin-PPXE luminescence, 60 min; series mostly up to 57.1 µM; further: nearly all actives have a fitted effect of over 65% in size
How it was run: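 CYP3A4 activity: Luciferin-PPXE O-dealkylation, 25uM substrate, 200mM KPO4, RT throughout. Read-out is luciferase luminescence; higher values reflect activation.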

[16] = molecular target: Cytochrome P450 3A4 (Homo sapiens) (UniProt P08684); assay: qHTS Assay for Inhibitors and Substrates of Cytochrome P450 3A4 (AID 884); conditions: recombinant CYP3A4, Luciferin-PPXE luminescence; series mostly up to 57.1 µM; further: nearly all actives have a fitted effect of over 50% in size; further: potency means the concentration at half of the fitted maximal effect
How it was run: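 Luminescent readout of luciferin produced by CYP3A4 (20 nM) dealkylation of Luciferin-PPXE, 25 uM (its KM). NADPH-driven reaction ran 60 min at RT after 10 min compound preincubation; data scaled to 57 uM ketoconazole as 100% inhibition.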

[17] = qHTS Assay for Identification of Small Molecule Agonists for Hypoxia Response Element Signaling Pathway (AID 914; active means well fitted activation curve with a large enough effect in the signal ratio, with a control signal flat, not every such curve was filed as active; the % refers to the signal ratio; further: potency means the concentration at half of the fitted maximal effect); conditions: ME-180 (cervical carcinoma) HRE-bla reporter, beta-lactamase ratio, CoCl2, 17 h; activation: stronger effect = higher value
How it was run: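 HRE-bla ME-180 assay for agonist-like enhancement of an EC50 CoCl2 stimulus: 17 h at 37 degrees Celsius, CCF4 for 2.5 h, ratiometric 460/530 nm signal converted to %Activity and fitted to AC50.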

[18] = measured here: cell count channel max response
[19] = measured here: lipid channel max response

Cytochrome P450 1A2 (Homo sapiens), sequence (P05177 whole entry, looked up): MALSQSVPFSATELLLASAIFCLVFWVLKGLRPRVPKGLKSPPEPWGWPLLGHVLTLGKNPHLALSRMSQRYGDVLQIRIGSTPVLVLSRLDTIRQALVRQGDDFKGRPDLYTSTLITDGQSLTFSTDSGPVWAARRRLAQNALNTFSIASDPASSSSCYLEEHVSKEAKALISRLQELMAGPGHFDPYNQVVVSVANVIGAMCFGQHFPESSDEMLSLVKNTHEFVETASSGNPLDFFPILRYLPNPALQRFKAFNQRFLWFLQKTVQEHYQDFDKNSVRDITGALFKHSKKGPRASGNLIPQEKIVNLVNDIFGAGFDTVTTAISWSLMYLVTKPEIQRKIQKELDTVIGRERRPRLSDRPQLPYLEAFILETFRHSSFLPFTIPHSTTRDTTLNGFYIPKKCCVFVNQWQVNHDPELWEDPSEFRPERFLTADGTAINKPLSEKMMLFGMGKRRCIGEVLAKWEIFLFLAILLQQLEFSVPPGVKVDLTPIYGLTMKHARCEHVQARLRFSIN
3',5'-cyclic-AMP phosphodiesterase 4B (Homo sapiens), sequence (Q07343 whole entry, looked up): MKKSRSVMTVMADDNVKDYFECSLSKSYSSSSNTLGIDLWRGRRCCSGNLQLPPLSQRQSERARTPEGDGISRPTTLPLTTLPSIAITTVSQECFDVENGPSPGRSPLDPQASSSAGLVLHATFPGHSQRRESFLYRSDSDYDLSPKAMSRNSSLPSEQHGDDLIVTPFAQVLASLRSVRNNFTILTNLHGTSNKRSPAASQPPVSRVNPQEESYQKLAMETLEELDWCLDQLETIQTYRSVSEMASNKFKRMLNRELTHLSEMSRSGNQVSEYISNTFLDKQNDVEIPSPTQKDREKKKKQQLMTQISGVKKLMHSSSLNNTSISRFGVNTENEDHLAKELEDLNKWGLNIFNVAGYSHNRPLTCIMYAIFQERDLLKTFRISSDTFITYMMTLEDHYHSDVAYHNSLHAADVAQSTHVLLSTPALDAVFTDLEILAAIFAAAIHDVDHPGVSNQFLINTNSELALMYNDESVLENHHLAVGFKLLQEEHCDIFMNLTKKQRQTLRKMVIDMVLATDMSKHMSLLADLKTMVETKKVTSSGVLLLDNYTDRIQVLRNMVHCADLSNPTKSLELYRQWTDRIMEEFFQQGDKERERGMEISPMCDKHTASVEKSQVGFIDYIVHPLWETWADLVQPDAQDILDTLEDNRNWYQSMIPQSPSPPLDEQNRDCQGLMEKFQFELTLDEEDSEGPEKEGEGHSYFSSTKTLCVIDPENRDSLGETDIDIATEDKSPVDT
Ubiquitin carboxyl-terminal hydrolase 1 (Homo sapiens), sequence (O94782 whole entry, looked up): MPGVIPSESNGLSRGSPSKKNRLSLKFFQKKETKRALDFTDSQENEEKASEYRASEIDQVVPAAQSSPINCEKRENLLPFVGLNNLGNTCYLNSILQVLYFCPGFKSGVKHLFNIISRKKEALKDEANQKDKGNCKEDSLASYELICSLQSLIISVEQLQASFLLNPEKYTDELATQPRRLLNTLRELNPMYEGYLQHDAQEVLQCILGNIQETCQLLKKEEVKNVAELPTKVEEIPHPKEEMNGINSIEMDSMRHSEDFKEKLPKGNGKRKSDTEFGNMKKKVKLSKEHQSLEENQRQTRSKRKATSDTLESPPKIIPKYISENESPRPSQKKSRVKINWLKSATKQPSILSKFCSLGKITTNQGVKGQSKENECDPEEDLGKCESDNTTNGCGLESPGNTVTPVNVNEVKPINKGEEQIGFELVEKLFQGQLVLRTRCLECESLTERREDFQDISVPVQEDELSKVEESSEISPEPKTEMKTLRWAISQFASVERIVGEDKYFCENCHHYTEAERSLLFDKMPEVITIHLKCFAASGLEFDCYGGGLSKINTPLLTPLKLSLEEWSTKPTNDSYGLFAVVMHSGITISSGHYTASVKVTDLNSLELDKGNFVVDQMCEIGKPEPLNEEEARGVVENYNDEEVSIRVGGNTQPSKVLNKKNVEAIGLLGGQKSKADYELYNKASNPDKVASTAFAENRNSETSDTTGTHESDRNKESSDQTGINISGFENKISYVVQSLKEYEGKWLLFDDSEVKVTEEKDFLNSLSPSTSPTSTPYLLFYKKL
Cytochrome P450 3A4 (Homo sapiens), sequence (P08684 whole entry, looked up): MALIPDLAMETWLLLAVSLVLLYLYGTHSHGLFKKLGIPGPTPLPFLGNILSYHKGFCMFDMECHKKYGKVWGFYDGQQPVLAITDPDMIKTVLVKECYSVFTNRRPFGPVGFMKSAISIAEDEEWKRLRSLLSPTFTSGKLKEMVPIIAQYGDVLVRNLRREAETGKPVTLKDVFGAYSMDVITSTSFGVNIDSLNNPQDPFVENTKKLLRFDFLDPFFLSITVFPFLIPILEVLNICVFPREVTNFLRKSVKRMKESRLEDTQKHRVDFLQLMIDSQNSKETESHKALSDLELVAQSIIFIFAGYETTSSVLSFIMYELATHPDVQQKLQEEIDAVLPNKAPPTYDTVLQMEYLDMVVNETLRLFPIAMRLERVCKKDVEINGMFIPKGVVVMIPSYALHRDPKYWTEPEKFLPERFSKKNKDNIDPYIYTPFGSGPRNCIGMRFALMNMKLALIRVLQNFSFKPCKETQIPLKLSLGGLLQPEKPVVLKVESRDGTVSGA
Dual specificity protein kinase CLK4 (Homo sapiens), sequence (Q9HAZ1 whole entry, looked up): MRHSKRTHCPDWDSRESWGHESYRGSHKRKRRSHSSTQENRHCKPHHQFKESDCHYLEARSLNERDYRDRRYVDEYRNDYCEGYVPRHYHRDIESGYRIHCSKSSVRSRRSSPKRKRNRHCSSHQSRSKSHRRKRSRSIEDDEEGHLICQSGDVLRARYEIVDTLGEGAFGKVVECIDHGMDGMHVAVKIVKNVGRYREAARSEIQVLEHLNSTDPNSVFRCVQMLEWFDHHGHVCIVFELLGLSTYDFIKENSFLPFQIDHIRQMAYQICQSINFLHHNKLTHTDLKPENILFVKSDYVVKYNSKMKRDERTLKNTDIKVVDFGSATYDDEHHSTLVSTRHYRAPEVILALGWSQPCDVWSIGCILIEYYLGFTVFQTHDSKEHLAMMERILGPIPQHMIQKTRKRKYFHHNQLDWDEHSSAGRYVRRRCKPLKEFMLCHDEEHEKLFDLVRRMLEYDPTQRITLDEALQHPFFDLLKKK
Lysosomal acid glucosylceramidase (Homo sapiens), sequence (P04062 whole entry, looked up): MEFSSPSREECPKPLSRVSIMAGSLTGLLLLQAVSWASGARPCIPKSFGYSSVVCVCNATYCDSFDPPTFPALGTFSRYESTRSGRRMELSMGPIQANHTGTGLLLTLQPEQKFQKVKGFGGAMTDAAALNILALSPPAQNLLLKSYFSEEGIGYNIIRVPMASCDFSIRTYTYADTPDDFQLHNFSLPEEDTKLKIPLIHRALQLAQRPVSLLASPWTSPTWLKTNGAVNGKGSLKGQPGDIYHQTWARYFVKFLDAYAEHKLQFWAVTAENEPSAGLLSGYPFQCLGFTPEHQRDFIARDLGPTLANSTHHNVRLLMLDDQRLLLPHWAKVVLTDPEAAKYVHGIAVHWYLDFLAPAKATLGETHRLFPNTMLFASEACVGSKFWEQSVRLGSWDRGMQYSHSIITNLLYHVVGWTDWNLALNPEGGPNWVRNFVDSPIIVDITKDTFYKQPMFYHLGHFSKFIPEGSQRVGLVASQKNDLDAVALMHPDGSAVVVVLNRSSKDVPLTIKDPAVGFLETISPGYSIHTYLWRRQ
Glucocorticoid receptor (Homo sapiens), sequence (P04150 whole entry, looked up, the tested form may be a part): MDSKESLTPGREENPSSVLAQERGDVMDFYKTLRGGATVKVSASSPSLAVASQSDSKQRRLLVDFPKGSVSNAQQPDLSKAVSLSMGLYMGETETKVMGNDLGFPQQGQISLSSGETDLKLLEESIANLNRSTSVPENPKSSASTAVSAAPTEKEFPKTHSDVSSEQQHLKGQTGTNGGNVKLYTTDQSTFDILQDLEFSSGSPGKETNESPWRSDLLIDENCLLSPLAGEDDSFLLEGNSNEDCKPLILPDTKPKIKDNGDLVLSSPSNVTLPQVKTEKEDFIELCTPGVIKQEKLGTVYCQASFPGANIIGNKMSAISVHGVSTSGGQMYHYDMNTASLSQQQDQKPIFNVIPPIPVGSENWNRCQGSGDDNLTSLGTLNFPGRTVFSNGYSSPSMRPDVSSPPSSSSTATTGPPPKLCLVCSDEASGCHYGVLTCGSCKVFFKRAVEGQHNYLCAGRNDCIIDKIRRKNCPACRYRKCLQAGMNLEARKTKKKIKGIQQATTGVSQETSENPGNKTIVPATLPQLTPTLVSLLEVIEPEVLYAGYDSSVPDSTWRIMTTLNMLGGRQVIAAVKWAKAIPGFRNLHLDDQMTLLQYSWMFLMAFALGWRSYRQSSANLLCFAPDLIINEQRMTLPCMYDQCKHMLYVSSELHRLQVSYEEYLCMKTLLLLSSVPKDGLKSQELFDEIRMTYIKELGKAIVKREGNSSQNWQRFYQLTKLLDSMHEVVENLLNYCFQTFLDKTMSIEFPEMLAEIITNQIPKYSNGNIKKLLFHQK

CN(C)C(=O)c1ccc(-c2cncnc2N2CCNCC2)cc1
inactive: Potency [1] > 11.4 µM | activity change, negative = inhibition [2] -5.59% | Potency [3] | activity change, negative = inhibition [4] 10.6% | activity, negative = inhibition [5] 9.81% | Potency [6] > 46 µM | Potency [7] > 46 µM | outcome [8] | Potency [9] | activity change, negative = inhibition [10] 5.34% | Potency [11] | Potency [12] | Potency [13] | Potency [14]
16.8%: max response [10, 18]
20.2%: max response [10, 19]

COc1ccc(-n2c(=O)c(-c3cccs3)nc3cnc(N4CCOCC4)nc32)cc1
inactive: Potency [1] > 11.4 µM | activity change, negative = inhibition [2] 0.656% | activity change, negative = inhibition [4] -15.7% | Potency [6] > 9.22 µM | Potency [7] > 46 µM | outcome [8] | Potency [9] | Potency [15] | activity change, negative = inhibition [10] 5.16% | Potency [11] | Potency [12] | Potency [13] | Potency [14]
active: Potency [3] 12.6 µM
27.2%: max response [10, 19]
28.1%: max response [10, 18]

CCNc1ncc2nc(-c3cn(C)c4ccccc34)c(=O)n(Cc3cccc(OC)c3)c2n1
active: Potency [16] 3.98 µM | Potency [17] 1.58 µM
15.6%: max response [10, 18]
16.9%: max response [10, 19]
inactive: Potency [1] > 11.4 µM | activity change, negative = inhibition [2] 0.603% | activity change, negative = inhibition [4] 5.19% | Potency [6] > 9.22 µM | Potency [7] > 46 µM | outcome [8] | Potency [9] | Potency [15] | activity change, negative = inhibition [10] 2.75% | Potency [11] | Potency [12] | Potency [13] | Potency [14]

CN1CCN(c2ncc3nc(-c4ccc(Cl)cc4)c(=O)n(Cc4cccs4)c3n2)CC1
active: activity change, negative = inhibition [2] 140% [activator] | Potency [3] 10 µM
16.2%: max response [10, 19]
inactive: Potency [1] > 11.4 µM | Potency [6] > 9.22 µM | Potency [7] > 46 µM | Potency [9] | Potency [16] | activity change, negative = inhibition [10] 0.387% | Potency [11] | Potency [12] | Potency [13] | Potency [14]
19.7%: max response [10, 18]

COc1ccc2[nH]cc(CCNc3ncnc4ccc(-c5cccnc5)cc34)c2c1
-9.11%: max response [10, 19]
inactive: Potency [1] > 11.4 µM | activity change, negative = inhibition [4] 18.7% | activity, negative = inhibition [5] -10.2% | Potency [6] > 46 µM | Potency [7] > 46 µM | Potency [9] | Potency [15] | activity change, negative = inhibition [10] -3.03% | Potency [13] | Potency [14]
active: Potency [3] 0.0794 µM | Potency [11] 2.24 µM | Potency [12] 3.16 µM
-7.3%: max response [10, 18]

CN(C)c1ncc2nc(-c3ccc(F)cc3)c(=O)n(C[C@H]3CCCO3)c2n1
inactive: Potency [1] > 11.4 µM | activity change, negative = inhibition [2] 26.6% | activity change, negative = inhibition [4] 26.7% | outcome [8] | Potency [9] | activity change, negative = inhibition [10] -2.2% | Potency [11] | Potency [12] | Potency [13] | Potency [14]
12.6%: max response [10, 18]
active: Potency [3] 2.51 µM
6.86%: max response [10, 19]
